Molecules are shown by their SMILES. Potency and affinity values are given separately.

This test relates to Escherichia coli. The conditions noted are these: Concentration 32 ug.mL-1; ASSAY_TEST Inhibition of Bacterial Growth; detection method Absorption (OD600); MEDIA CAMHB; plate type 384well; NBS; CORNING #3640; time 18 hr.
One may read the Inhibition as the change of the read-out against control, counted positive when it falls. For `Cl.N#Cc1c(Cl)nc(N)nc1NCCO`, the Inhibition is recorded as -1.11%. The value for `C=CCNCc1cc2cc(OCCCC3CCN(Cc4ccccc4)CC3)ccc2[nH]1.O.O=C(O)C(=O)O.O=C(O)C(=O)O` was -23.08%; that for `O=C(N/N=C/c1ccc([N+](=O)[O-])cc1)c1cc2ccccc2[nH]1` was 10.51%.

For the compound `O=C(N/N=C/Cc1ccccc1)c1cc2ccccc2[nH]1`, the Inhibition is 9.88%. The value for `COc1ccc(CNNC(=O)c2cc3ccccc3[nH]2)cc1O` was 2.63%; that for `CC(=O)NC(=Cc1ccccc1)C(=O)O` was 10.22%.

As to `CC(=O)NC=C1C(=O)OC(C)(C)OC1=O`, the Inhibition worked out at 11.61%. To `N#Cc1cc(Br)cc(Br)c1N` belongs 14.62%; to `CCOc1nc(N)c(C#N)cc1C#N.Cl`, -30.21%; to `Cl.OCC1CCN(Cc2ccccc2)CC1`, 15.91%. The value for `COc1ccc(C2c3c(nc4c(c3N)CCCC4)Oc3ccc4ccccc4c32)c(OC)c1` (centres undefined) was 3.89%. `N#CC1(Br)C(=NBr)Oc2ccc3ccccc3c2C1c1ccccc1` (centres undefined): the Inhibition is recorded as 1.03%. With `N#Cc1c(N)nc(N2CCOCC2)c(C#N)c1-c1ccccc1`, the Inhibition came out at 0.53%. The value for `Cc1ccc(C(O)SNNc2ncnc3c2c(C)nn3-c2ccccc2)cc1` (centres undefined) was 11.97%; that for `CCOC(=O)N/N=C/c1ccccc1` was -1.06%; that for `C=CCNc1nc(N)c(C#N)cc1C#N` was -12.52%.

As for `O=Cc1cc2ccccc2nc1Cl`, the Inhibition is 16.87%. Regarding `Cc1[nH]c2ccc(OCc3ccccc3)cc2c1C(=O)NN`, the Inhibition is -5.77%. Take `C#CCN1CCc2nc3nc(NC4CCN(Cc5ccccc5)CC4)c(C#N)cc3c(N)c2C1`: the Inhibition is -8.32%. For `CSC1=NC(=Cc2ccccc2)C(=O)N1C`, the Inhibition was found to be 10.03%.

In the case of `O=C(N/N=C/c1c[nH]c2ccccc12)c1ccco1`, the Inhibition is 12.98%. To `O=C1OC(c2ccccc2)=NC12CC2c1ccc([N+](=O)[O-])cc1` (centres undefined) belongs 5.57%; to `CSC1=NC(=Cc2cn(C)c3ccccc23)C(=O)N1C`, -1.24%. Take `O=C(O)C(=Cc1ccccc1)NC(=O)c1ccccc1`: the Inhibition is recorded as 9.37%. To `OCc1cc2ccccc2[nH]1` belongs -0.49%; to `COc1ccc(C2c3c(ccc4ccccc34)OC(=NBr)C2(Br)C#N)cc1` (centres undefined), -19.75%; to `C#CCN(C)c1cc(Cl)nc(N)n1`, -8.33%. To `COc1ccc2cc(C3C4=C(CC(C)(C)CC4=O)Oc4nc5c(c(N)c43)CCCCC5)c(Cl)nc2c1` (centres undefined) belongs 12.92%; to `CC#CCN(Cc1ccccc1)c1nc(N)c(C#N)c(-c2ccccc2)c1C#N`, -2.98%.

For the compound `CC(=O)Nc1n[nH]c2nc(N)c(C#N)c(-c3ccccc3)c12`, the Inhibition was 1.16%. To `CC(=O)CC(=O)N1[C@@H]2C[C@H]3CCC2(CS1(=O)=O)C3(C)C` belongs 7.75%; to `N#Cc1cc2c(N)c3c(nc2nc1Cl)CCCC3`, -0.19%.

Regarding `Cc1ccc2nc(Cl)c(/C=N/NCc3ccccc3)cc2c1`, the Inhibition worked out at 22.89%.

In the case of `CC(=O)Nc1nc(Cl)c(C#N)c(-c2ccccc2)c1C#N`, the Inhibition is reported as -6.98%.

In the case of `N#CC1(Br)C(=NBr)Oc2c(ccc3ccccc23)C1c1ccc([N+](=O)[O-])cc1` (centres undefined), the Inhibition was -19.6%. In the case of `c1ccc(CNc2ncnc3c2cnn3-c2ccccc2)cc1`, the Inhibition was found to be 6.64%.

As to `COc1ccc(C2C(C#N)=C(N)Oc3ccc4ccccc4c32)cc1` (centres undefined), the Inhibition is listed as -4.54%. To `Cl.ClCCCN1CCCCC1` belongs 17.01%; to `N#Cc1c(N)nc2[nH]nc(N)c2c1-c1ccccc1`, -6.5%.
